# A selection: hits, their analogues and other compounds. The true share with any hit is near 1.7%.
# PME-1 inh = PME-1 (human) inhibition | Q9Y570 | inhibition, % at 5.9 µM | recombinant PME-1, FP-Rh probe fluorescence polarization | 0.53% of 320,000 active;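 active = inhibition above the campaign mean of all compounds plus 3 SD, cut at about 26% in these data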;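 also: competitive labeling of PME-1 active site by serine hydrolase directed probe; 0% = PME-1 with DMSO and 100% = wells lacking PME-1 enzyme; inhibitors block probe labeling so polarization falls and inhibition rises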
# Fam108B counter = blocks mouse Fam108B hydrolase in RBBP9 counter-screen. recombinant Fam108B, FP-Rh probe fluorescence polarization. 0.33% of 300,000 active. AID 1947. inhibition, % at 9.51 µM;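 active = inhibition above the screen mean inhibition plus 3 SD, computed separately per campaign, cut at about 18% in these data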;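 also: inhibitors lower polarization as less probe binds the enzyme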
# LYPLA2 inh = blocks human lysophospholipase 2, a PME1 counter-screen | O95372 | recombinant LYPLA2, FP-Rh probe fluorescence polarization | inhibition, % at 5.9 µM | 0.38% of 320,000 active | AID 2177;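 active = inhibition above the screen-wide mean plus 3 SD, limit set per campaign, cut at about 26% in these data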;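 also: 0% = LYPLA2 with DMSO and 100% = wells lacking LYPLA2 enzyme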
# PAD4 inh = PAD4 (human) enzyme inhibition; 0.41% of 330,000 active; inhibition, % at 6.36 µM; AID 485272; recombinant PAD4, RCA probe fluorescence polarization;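 active = percent inhibition above a cutoff equal to the mean of all tested compounds plus 3 SD, cut at about 15% in these data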;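 also: 0% = PAD4 with RCA probe and DMSO and 100% = probe without PAD4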
# Target sequence (Q9UM07 whole entry, looked up): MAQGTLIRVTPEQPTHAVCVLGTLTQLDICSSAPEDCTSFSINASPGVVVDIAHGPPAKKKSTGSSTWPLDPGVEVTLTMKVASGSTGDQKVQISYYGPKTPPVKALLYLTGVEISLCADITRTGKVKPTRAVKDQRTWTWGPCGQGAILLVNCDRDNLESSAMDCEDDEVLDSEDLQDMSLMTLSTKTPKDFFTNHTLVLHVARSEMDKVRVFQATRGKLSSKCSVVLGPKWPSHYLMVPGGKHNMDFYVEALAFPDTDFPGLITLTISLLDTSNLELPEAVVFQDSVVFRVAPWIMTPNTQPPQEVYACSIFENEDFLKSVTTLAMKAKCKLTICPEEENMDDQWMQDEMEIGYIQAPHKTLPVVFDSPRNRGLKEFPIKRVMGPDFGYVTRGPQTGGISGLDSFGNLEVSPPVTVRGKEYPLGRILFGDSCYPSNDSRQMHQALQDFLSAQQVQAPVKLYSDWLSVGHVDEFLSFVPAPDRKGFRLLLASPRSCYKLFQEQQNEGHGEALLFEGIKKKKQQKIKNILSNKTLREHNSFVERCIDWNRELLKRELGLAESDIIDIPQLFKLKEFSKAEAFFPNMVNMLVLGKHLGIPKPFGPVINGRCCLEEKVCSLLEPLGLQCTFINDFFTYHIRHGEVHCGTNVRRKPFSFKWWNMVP
# LYPLA1 inh = LYPLA1 (human) inhibition in PME1 counter-screen; O75608; recombinant LYPLA1, FP-Rh probe fluorescence polarization; inhibition, % at 5.9 µM; 0.16% of 320,000 active;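 active = inhibition above the mean of all tested compounds plus 3 SD, set per campaign, cut at about 14% in these data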;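 also: inhibitors block serine hydrolase probe labeling of LYPLA1 so polarization falls; 0% = enzyme with DMSO and 100% = wells lacking LYPLA1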
# GSTO1 counter = counter-screen for RBBP9 inhibitors: inhibitors of human GSTO1; inhibition, % at 5.96 µM; recombinant GSTO1, activity-based probe fluorescence polarization; P78417; 1.1% of 300,000 active;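 active = inhibition above the campaign mean inhibition plus 3 SD, cut at about 35% in these data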;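 also: 0% = GSTO1-1 with DMSO and 100% = wells lacking GSTO1-1 enzyme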
# Fam108b inh conf = confirmation of mouse Fam108b serine hydrolase inhibitors; shares compounds with Fam108B counter; 44% of 930 active; inhibition, % at 9.51 µM; AID 1978; recombinant Fam108b, FP-Rh probe fluorescence polarization;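 active = inhibition above a limit from the primary screen, the mean over all compounds plus 3 SD, cut at about 19% in these data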;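 also: 0% = median of active Fam108b wells and 100% = catalytically dead S170A mutant; inhibitors free the probe so polarization falls as inhibition rises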
# GSTO1 confirm = GSTO1 (human) inhibition, confirmation; shares compounds with GSTO1 counter; recombinant GSTO1, probe fluorescence polarization; inhibition, % at 5.96 µM; 54% of 2,400 active; AID 2176;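 active = inhibition above the primary screen's cutoff, its mean inhibition plus 3 SD, cut at about 35% in these data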;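 also: loss of polarization as inhibitors block binding of rhodamine sulfonate ester activity probe; 0% = GSTO1 with DMSO and 100% = wells lacking GSTO1 enzyme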
# Active calls of the source: *; . = not tested or not shown.
SMILES,PME-1 inh,Fam108B counter,LYPLA2 inh,PAD4 inh,LYPLA1 inh,GSTO1 counter,others
O=C1NC(=O)N(Cc2ccccc2)C(=O)/C1=C\N1CCCc2ccccc21,-10.2,-2.0,-2.1,-13.8,0.7,38.1*,
CN1C(=O)C(O)N=C(c2ccccc2)c2ccccc21 (stereo not drawn),1.1,-0.9,7.7,2.0,4.8,0.3,
Cn1cc(NC(=O)CCl)cn1,-7.8,1.4,-0.8,-2.0,-1.0,79.6*,GSTO1 confirm=88.6*
O=c1c2ccccc2nc(-c2ccccc2)n1-c1ccccc1,-1.5,-1.3,5.8,-2.1,3.8,-1.7,
O=C(COC(=O)Cc1ccccc1)Nc1cccnc1Cl,5.3,0.6,-2.0,-4.9,1.6,2.3,
O=C1NC(=O)N(c2ccccc2)C(=O)/C1=C\c1ccc([N+](=O)[O-])s1,2.5,19.1*,-8.7,-6.1,-2.8,34.6,Fam108b inh conf=12.3
COc1ccc(CN2C(=O)NC(=O)/C(=C\c3cccc(OC)c3OC)C2=O)cc1,-1.8,2.3,0.5,-2.8,0.5,19.2,
Cc1ccc2c(c1Cl)NC(C(=O)O)C1CC(Sc3ccccc3[N+](=O)[O-])C(Cl)C21 (stereo not drawn),0.1,26.8*,-13.3,-0.5,-1.3,36.4*,Fam108b inh conf=10.9
O=C1/C(=C/c2ccccc2Cl)N2CCC1CC2,-1.4,5.2,-2.9,1.4,-1.4,5.0,
CC(C)CCOP(N)(=O)Oc1ccccc1Cl (stereo not drawn),30.4*,-1.0,6.7,-1.6,6.7,2.2,
CC(NCC#Cc1ccccc1)C(O)c1ccccc1 (stereo not drawn),-2.1,-1.3,-1.6,-0.1,-0.8,1.8,
O=C1NC(=O)C2(Cc3ccccc3N3CCCC32)C(=O)N1c1cccc(Cl)c1 (stereo not drawn),1.1,-6.8,5.2,-1.7,2.9,-0.6,
CC(C)OCC(O)CN1CC2C[C@@H](C1)Cn1c2cccc1=O (stereo partly drawn),1.7,3.3,0.1,-0.9,2.4,0.3,
COC(=O)c1cccc(N=Cc2c(O)n(Cc3ccc(F)cc3)c(=O)[nH]c2=O)c1,-4.3,-0.2,-1.1,4.0,-0.4,3.4,
COc1ccc(OC)c(N2C(=O)NC(=O)/C(=C\c3ccc([N+](=O)[O-])s3)C2=O)c1,-0.7,44.2*,9.9,-26.0,-3.5,39.8*,Fam108b inh conf=11.2;GSTO1 confirm=26.0
CN(C)[C@@H]1C(=O)C(C(N)=O)=C(O)[C@@]2(O)C(=O)C3=C(O)c4c(O)cccc4[C@@](C)(O)[C@H]3C[C@@H]12,-9.0,52.3*,7.5,-0.2,-7.7,65.8*,Fam108b inh conf=55.4*
CN(C)C(=O)Oc1ccc(OCc2nc3ccccc3[nH]2)cc1,1.4,-8.3,9.5,1.0,0.9,-9.2,
COc1ccc(S(=O)(=O)N2CC3CC(C2)c2cccc(=O)n2C3)cc1 (stereo not drawn),-7.2,3.9,-1.9,1.4,-1.6,-1.3,
Cc1c(N=Nc2c(O)n(C)c(=O)n(C)c2=O)c(=O)n(-c2ccccc2)n1C,2.4,-0.3,4.6,-0.1,-1.9,39.1*,
O=C1C(c2ccccc2)=C(N2CC2)c2ccccc21,2.6,-1.6,0.2,-3.4,-3.0,40.8*,GSTO1 confirm=32.7
C=C(C)C(Cc1c(OC)ccc(C(=O)/C=C/c2ccc(O)cc2)c1O)OO (stereo not drawn),.,.,.,-2.8,.,.,
Cc1ccc(CN2C(=O)NC(=O)C3(Cc4c(nc5ccccn5c4=O)N4CCCCCC43)C2=O)cc1 (stereo not drawn),2.4,6.9,-0.5,7.2,-3.4,35.5*,
CCCCc1ncc(CN2CCCC(C(=O)c3ccc(SC)cc3)C2)[nH]1 (stereo not drawn),-3.1,-3.5,0.5,2.0,-1.0,0.5,
CCCCn1c(C)c(C(=O)OCC)c2c(CN3CCCC3)c(O)ccc21,27.5*,45.6*,-2.7,-2.7,-1.8,19.7,Fam108b inh conf=1.5

# Source: PubChem (The Scripps Research Institute Molecular Screening Center)
